According to PubChem BioAssay (EPA / NIEHS):
Results filed as inconclusive are left out. Activity calls are given as the source filed them. The calls were made as follows: active = hit-call score of the fitted dose curve at least 0.9, where 1 is the maximum; inconclusive = response in the unintended direction; inactive = score below 0.9.

Test: TOX21_PR_LUC_Followup_Antagonist_viability: Viability Assessment in the Tox21 HEK293 Progesterone Receptor (PR) Antagonism Luciferase Follow-Up Assay (AID 2283940)
Source text: TOX21_PR_LUC_Followup is a secondary assay for specificity for the TOX21_PR_BLA_Agonist assay. To differentiate true PR agonists from cytotoxic substances, this follow up assay is multiplexed with a cell viability assay.TOX21_PR_LUC_Followup_Antagonist_viability is an assay readout measuring cellular ATP content and detected with CellTiter-Glo Luciferase-coupled ATP quantitation.TOX21_PR_LUC_Followup_Antagonist_viability used a type of viability reporter where loss-of-signal activity can be used to understand changes in the cell viability. Furthermore, this assay endpoint can be referred to as a secondary readout, because this assay has produced multiple assay endpoints where this one serves a viability function. To generalize the intended target to other relatable targets, this assay endpoint is annotated to the cell cycle intended target family, where the subfamily is cytotoxicity.
Quality Control Precautions: Maintain cells below 85-90% confluence in culture medium. For assay purpose, the cells should be cultured in assay medium with 10% charcoal stripped FBS for 5 days with alternate day medium changed to fresh medium. Especially while in assay culture, the cells should not reach more than 85% confluence as they would become harder to detach if they reach over confluence.Assay Protocol: HEK293-PR-A-luc cells were dispensed at 3,000 cells/5 uL/well of culture medium into white wall/solid-bottom 1536-well plates using a Multidrop Combi (ThermoFisher Scientific, Waltham, MA) dispenser. After the assay plates were incubated at 37C and […] for 5 h, 23 nL of compounds dissolved in DMSO, positive controls or DMSO only was transferred to the assay plate by a Pintool station (Kalypsys, San Diego, CA). The plates were incubated at 37C and […] for 16 h. Then 4 uL of ONE-Glo reagent (Promega, Madison, WI) was added to each plate using a BioRAPTR Flying Reagent Dispenser (FRD) workstation (Beckman Coulter, Indianapolis, IN, USA) and luminescence was quantified on a ViewLux (PerkinElmer, Shelton, CT) plate reader after 30 min incubation at room temperature.
For `O=C1C2(Cl)C3(Cl)C4(Cl)C(Cl)(Cl)C5(Cl)C3(Cl)C1(Cl)C5(Cl)C24Cl` (stereo not given), the outcome was “inactive”. For `C[C@]12CC[C@H](O)CC1=CC[C@@H]1[C@@H]2CC[C@]2(C)C(=O)CC[C@@H]12`, the outcome was “inactive”. For `CC1(C)CCC(Cc2ccc(Cl)cc2)C1(O)Cn1cncn1` (stereo not given), the outcome was “inactive”. For `CC(C)C1CCC(Cc2ccc(Cl)cc2)C1(O)Cn1cncn1` (stereo not given), the outcome was “inactive”. With `Nc1ccc(-c2ccc(N)c(Cl)c2)cc1Cl` the outcome was “inactive”. With `Oc1ccc(-c2ccccc2)cc1` the outcome was “inactive”. For `C[C@]12CCC(=O)C[C@@H]1CC[C@@H]1[C@@H]2CC[C@]2(C)[C@@H](O)CC[C@@H]12`, the outcome was “inactive”. With `C[C@H]1CCCC(=O)CCC/C=C/c2cc(O)cc(O)c2C(=O)O1` the outcome was “inactive”. For `CC12CC1(C)C(=O)N(c1cc(Cl)cc(Cl)c1)C2=O` (stereo not given), the outcome was “inactive”. For `Clc1ccc(C2(Cn3cncn3)CC(Br)CO2)c(Cl)c1` (stereo not given), the outcome was “inactive”.
